From PubChem BioAssay
PAX8 inh HTS: inhibitors of PAX8-driven TPO luciferase reporter, primary screen, RMG-I cells, single concentration | SteadyGlo, 24 h | inhibition, % at 12.6 µM | actives 1.2% (n = 360,000) | AID 652154, 2013;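 active means mean replicate inhibition at least 60% with every replicate also reaching 60%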;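 further: luciferase light reporting Pax8 driven TPO promoter activity; plate controls were median of neutral control wells for no effect and mitoxantrone controls for full effect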
Env fusion inh: inhibitors of HIV-1 Env-driven cell-cell fusion, primary screen, HeLa-JRFL effector, CEM21 target cells, luciferase; actives 1.1% (n = 360,000); inhibition, % at 12.3 µM;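 active means mean replicate inhibition score of at least 50 and every replicate individually at or above 50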;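 further: 0% = plate neutral controls and 100% = maraviroc near 300 nM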
GSIS activator: GLuc luminescence reporter in INS-1E cells, primary screen for activators of glucose-dependent secretion of insulin; actives 0.61% (n = 370,000); INS-1E GLuc reporter insulin secretion, 2-3 h; activation, % at 16.6 µM;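 active means lowest replicate activation of at least 40%, so every replicate reaches that level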;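 further: 0% = median of neutral control wells and 100% = median of IBMX positive control wells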
F508del corr: F508del CFTR correction, initial screen, CFBE line, single point; CFBE cells, YFP halide quenching; stimulated with forskolin plus potentiator P3; % fluorescence drop versus neutral controls; activity (quench increase), % at 7.58 µM; actives 0.36% (n = 350,000); AID 720511, 2013;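 active means mean added fluorescence quench of at least 8% versus neutral control, with both replicates also reaching 8%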;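 further: cells transiently co-express mutant CFTR-F508del with the halide-sensitive YFP; corrector assay measuring rescue of mutant channel to the surface after 24 h compound exposure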
PGC1a acetyl inh: inhibitors of PGC1a acetylation signal, primary screen, cell-based, U2OS, AlphaScreen, inhibitor mode | AlphaScreen anti-acetyl-lysine; with virally co-expressed GCN5 acetyltransferase | inhibition, % at 15.6 µM | actives 0.17% (n = 350,000);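 active means every replicate shows inhibition of at least 40%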;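 further: 0% = neutral control wells and 100% = positive control wells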
EWS-Fli block: EWS/Fli-driven NR0B1 reporter inhibitors, primary screen, A673 cells, NR0B1 luciferase, luminescence, MLPCN library | inhibition, % at 12.6 µM | actives 0.67% (n = 350,000) | AID 651661, 2012 | viability-normalised;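 active means mean inhibition of at least 50% after viability correction, with every replicate also passing that limit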;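 further: firefly luciferase signal divided by Alamar Blue viability fluorescence both relative to DMSO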
* hit, by the source's call; ? = inconclusive; nt = not tested or not shown; [ ] = another dose, or the depositor's remark. Most compounds without a hit are left out; they make up all but 2.7% or so of the library.

SMILES	PAX8 inh HTS	Env fusion inh	GSIS activator	F508del corr	PGC1a acetyl inh	EWS-Fli block
Cc1nc2ccccc2c(=O)n1/N=C/c1ccc(N(C)C)cc1	nt	-35	67*	nt	8	nt
COc1ccccc1-c1cc2nc(-c3ccccc3)cc(N3CCN(C(=O)c4ccoc4)CC3)n2n1	67*	nt	9	-2	nt	22
Cc1cc(/C=C\c2ccc3cc(N(C)C)ccc3[n+]2C)c(C)n1-c1ccccc1	nt	nt	nt	nt	68*	nt
COc1cc2c(cc1OC)C(C)N(C(=O)c1cc(C)on1)CC2 (stereo unspecified)	41	18	9	7	4	53*
O=c1c2ccccc2sn1-c1ccccc1	nt	-60	256*	nt	18	nt
C/C(=N\NC(=O)c1nn(C)cc1Br)c1ccc(NC(=O)c2ccncc2)cc1	87*	nt	-6	-1	nt	-15
O=C1/C(=C/c2cccs2)NC(=S)N1C1CC1	11	-7	47*	0	6	-2
C[C@@H]1CN([C@@H](C)CO)C(=O)c2cc(NS(=O)(=O)c3cccs3)ccc2O[C@H]1CN(C)S(=O)(=O)c1ccc(Cl)cc1	nt	nt	-11	0	-2	4
CO[C@H]1CN(C)C(=O)c2cc(NC(=O)Nc3cc(F)ccc3F)ccc2OC[C@H](C)N(C(=O)c2cnccn2)C[C@H]1C	25	nt	-23	-5	-5	6
C[C@H](CO)N1C[C@H](C)[C@H](CN(C)C)Oc2ccc(NC(=O)NC3CCCCC3)cc2CC1=O	-4	nt	11	-5	-5	-1
CCn1c(=NC(=O)CS(=O)(=O)c2ccccc2)sc2cccc(OC)c21	-20	57*	-40	1	nt	12
Cc1ccc(/C=C2\CCOC2=O)cc1	-24	-13	1	1	nt	-30
Cc1cccc(N(C(=O)CNC(=O)c2ccco2)C(C(=O)NC2CCCCC2)c2cccnc2)c1 (stereo unspecified)	5	41	-2	0	nt	2
O=C(Nc1ccc2c(c1)[C@@H]1C[C@H](CC(=O)N3CCOCC3)O[C@H](CO)[C@@H]1O2)c1ccc2c(c1)OCO2	-27	-15[16.7 µM]	0	0	-2	-22
O=C(NNC(=O)C(c1ccccc1)c1ccccc1)c1ccccn1	51	74*	-7	3	nt	-3
CO[C@H]1CN(C)C(=O)c2cc(NC(C)=O)ccc2OC[C@H](C)N(CCc2ccccc2)C[C@H]1C	nt	nt	8	2	9	-5
COCCNC(=O)c1cc2c(c(-c3cccc(C4=CCCCC4)c3)n1)[C@@H](CCO)N([S@](=O)C(C)(C)C)C2	-33	nt	-8	-2	-13	nt
COc1ccc(S(=O)(=O)N(C)C[C@@H]2Oc3ccc(N(C)C)cc3C(=O)N([C@@H](C)CO)C[C@@H]2C)cc1	4	47[16.7 µM]	12	0	1	2
O=C(N/N=C/c1ccco1)c1cc([N+](=O)[O-])cc([N+](=O)[O-])c1	-15	14	10	nt	nt	82*
CC(C)CC#Cc1ccc2c(c1)O[C@H](CN(C)S(=O)(=O)c1cccc(F)c1)[C@H](C)CN([C@H](C)CO)S2(=O)=O	nt	44[16.7 µM]	14	2	-12	9
Cc1ccc2c(Cl)c(C)c(N3CCCCC3)nc2n1	nt	-33	53*	nt	nt	nt
COCCNC(=O)C[C@@H]1CC[C@@H]2[C@H](COc3ccc(NC(=O)C4CCCC4)cc3C(=O)N2C)O1	1	-9[16.7 µM]	2	1	2	3
C[C@H]1CN([C@@H](C)CO)C(=O)Cc2cc(NC(=O)Cc3ccccc3)ccc2O[C@H]1CN(C)Cc1ccc2c(c1)OCO2	-20	12[16.7 µM]	-4	1	7	2
O=C(C[C@@H]1CC[C@H](NC(=O)Cc2ccccn2)[C@H](CO)O1)NCCc1ccccc1	nt	3[16.7 µM]	29	4	0	7
CCN(CCCNC(=O)CC(C(=O)N1CCc2ccccc21)n1ccnc1)c1ccccc1 (stereo unspecified)	nt	63*	-31	nt	-2	nt
SMILES	PAX8 inh HTS	Env fusion inh	GSIS activator	F508del corr	PGC1a acetyl inh	EWS-Fli block
CCc1cc2c(NCC(=O)O)ncnc2s1	nt	nt	nt	nt	3	nt
COc1cc2c(cc1OC)CN(c1ncccc1[N+](=O)[O-])CC2	-73	-52	50*	1	nt	-99
CC1(C(=O)NS(=O)(=O)c2ccccc2Cl)CCN1C(=O)C1(c2ccccc2)CC1 (stereo unspecified)	-13	38	22	1	4	3
Cc1noc(C)c1NC(=O)N1C[C@@H](O)COC[C@@H]2O[C@H](CC(=O)N[C@H]3CCN(Cc4ccccc4)C3)CC[C@H]21	nt	nt	5	nt	nt	nt
C[C@@H]1CCCCO[C@@H](CN(C)C(=O)Nc2ccc3c(c2)OCO3)[C@H](C)CN([C@H](C)CO)C(=O)c2cc(NC(=O)C3CCCCC3)ccc2O1	nt	-15[16.7 µM]	-23	?	-6	12
COc1ccc(NC(=O)CSc2nc3nc(C)cc(C)c3c(=O)[nH]2)cc1	1	3	3	1	5	nt
COc1cc(/C=N/NC(=O)c2ccc(-c3ccccc3)cc2)cc(OC)c1OC	80*	-95	-8	nt	nt	nt
C[C@H](NC(=O)[C@H]1[C@H](CO)[C@H]2Cn3c(cccc3=O)[C@H]2N1C(=O)C1CC1)c1ccccc1	-10	nt	13	-3	1	-6
C[C@@H](NC(=O)C[C@H]1C=C[C@H](NC(=O)C2CCC2)[C@@H](CO)O1)c1ccccc1	-5	-6[16.7 µM]	12	0	nt	-4
O=C(CSc1nnc(-c2ccccc2O)n1Cc1ccccc1)NNC(=O)c1ccccc1O	9	12	8	nt	nt	nt
Cc1ccc(S(=O)(=O)N2CCN(S(=O)(=O)c3ccc(C)cc3)C2c2ccccc2)cc1	nt	105*	6	nt	-110	nt
C[C@@H]1CN([C@H](C)CO)C(=O)c2cccc(NC(=O)Nc3ccccc3)c2O[C@H]1CN(C)S(=O)(=O)c1ccc(F)cc1	-1	nt	8	0	8	16
CN1CCN(CCCNC(=O)c2ccc(/C=C3\Oc4ccccc4N(Cc4ccccc4F)C3=O)cc2)CC1	13	2	93*	-4	nt	20
CCC(=O)N(C)C[C@@H]1Oc2cc(C#Cc3ccccc3)ccc2S(=O)(=O)N([C@H](C)CO)C[C@H]1C	16	66*[16.7 µM]	-23	3	7	-3
